Consider 48 compounds from PubChem BioAssay AID504332 (National Center for Advancing Translational Sciences (NCATS), 2011).

In all, about 350,000 compounds went through this assay and about 31,000 (8.9%) were called active. Not shown: some 15% with an inconclusive outcome. Only a selection was taken, and actives are over-represented in it overall. A number with no mark means an inactive call. The call rests on the fitted dose curve; in most records, active means well fitted inhibition curve with a large enough effect; inconclusive means small, poorly fitted or top-dose-only effect; inactive means no such curve, though single readings can be large or run the other way.
On the % scale 0 is the no-effect control and ±100 the full control effect; potency means the concentration at half of the fitted maximal effect.

Histone-lysine N-methyltransferase EHMT2 (Homo sapiens), sequence (Q96KQ7 913-1193 limits assumed): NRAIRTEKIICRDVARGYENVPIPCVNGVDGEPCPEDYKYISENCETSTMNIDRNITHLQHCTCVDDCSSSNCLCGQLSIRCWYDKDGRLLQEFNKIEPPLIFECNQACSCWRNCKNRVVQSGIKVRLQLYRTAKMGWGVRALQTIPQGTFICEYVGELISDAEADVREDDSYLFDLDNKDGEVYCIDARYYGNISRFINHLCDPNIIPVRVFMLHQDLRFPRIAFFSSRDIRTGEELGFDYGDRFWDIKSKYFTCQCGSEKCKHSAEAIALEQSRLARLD

This test addresses Histone-lysine N-methyltransferase EHMT2 (Homo sapiens) (UniProt Q96KQ7). The test is described as follows: qHTS Assay for Inhibitors of Histone Lysine Methyltransferase G9a. Further: nearly all actives have a fitted effect of over 75% in size. The following applies: G9a H3K9 monomethylation, AlphaScreen, 2 h; series mostly up to 59 µM; activity, negative = inhibition: at the top concentration. In short, it runs like this:
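Quantitative HTS format: methyltransferase activity on a biotin-tagged H3K9 peptide is measured by AlphaScreen, using a rabbit anti-monomethyl-H3K9 antibody with streptavidin donor and anti-IgG acceptor beads. Final levels are 20 nM enzyme, 500 nM peptide, 20 uM SAM; 2 h RT.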
A general note: Quantitative high-throughput screening tests each substance at several concentrations.
With `CSc1ccc(C2c3c(oc4ccccc4c3=O)C(=O)N2CCCN2CCOCC2)cc1` (stereo not drawn), the “activity, negative = inhibition” value is -2.82%. For `CCOC(CNC(=O)C(=O)NCC(c1ccco1)N1CCN(c2ccc(OC)cc2)CC1)OCC` (stereo not drawn), the Potency is 79.4 µM (active). In the case of `COc1ccc(NC(=O)Cn2c(=O)n(CCC(C)C)c(=O)c3cccnc32)cc1Cl`, the “activity, negative = inhibition” value is -0.386%. Same read-out and setting: for `COc1ccc(Nc2ccc([N+](=O)[O-])cn2)cn1` the value was 1.56% [at 102 µM]. Take `COc1cccc(N2CCN(S(=O)(=O)c3cc(Br)cc4c3N(C(=O)C3CC3)CC4)CC2)c1`: the Potency is 7.94 µM (active).

Take `CCC(C(=O)Nc1cccc(Cl)c1C)n1nc(-c2ccc(C)cc2)ccc1=O` (stereo not drawn): the “activity, negative = inhibition” value was -3.11%. Take `O=C(CSc1nnc(Nc2ccccc2F)s1)NC1CCCC1`: the Potency is 8.91 µM (active). For `Cc1ccccc1CNC(=O)CCc1cn(Cc2ccccc2C)c2ccccc12`, the “activity, negative = inhibition” value was -27.4%.

On to `CCOC(=O)CSc1nc2ccc(C)cc2[nH]1`, for which the “activity, negative = inhibition” value is -14.7%. For `COc1ccc(C)cc1NC(=O)CCc1c(C)nn(-c2ccc(N3CCOCC3)nn2)c1C`, the “activity, negative = inhibition” value is -3.72%. Still for that read-out and setting: for `COc1cc(/C=N/NC(=O)CNC(=O)c2ccncc2)ccc1OC(C)=O` the value was 15.1% [at 102 µM]; for `N#C/C(=C\N1CCOCC1)S(=O)(=O)c1ccc(Cl)cc1`, 20.1%. Consider `CS(=O)(=O)c1ccc(Cl)c(NC(=O)COC(=O)c2cccc(S(=O)(=O)N3CCCC3)c2)c1`, for which the Potency was 56.2 µM (active).

For the compound `Cc1cccc(NC(=S)NCCN(C2CCCCC2)C2CCCC2)c1`, the “activity, negative = inhibition” value was 16.8%. Still for that read-out and setting: for `O=C(Cc1ccc(Cl)cc1)Nc1ccc2nn(-c3ccc(Cl)cc3)nc2c1` the value was -2.72%; for `CC(=O)c1cccc(NC(=O)c2nc(-c3ccccc3)n(-c3cccc(C)c3)n2)c1`, -29.5%; for `CCN(CC)c1nn2c(=O)c(C(=O)NCCc3ccccc3)cnc2s1`, 18.4%. For the compound `Cc1ccc(NC(=O)C2CC2c2ccccc2)cc1` (stereo not drawn), the activity, negative = inhibition was 18.3% [at 2.33 µM]. The same measure, in the same setting: for `CCOc1ccc(CCNC(=O)c2c(C)oc3ncn(C)c(=O)c23)cc1` the value was 1.36%; for `Cc1[nH]n(-c2ccccc2)c(=O)c1N=Nc1ccccc1C(=O)N1CCCCC1`, -2.74%. For the compound `Cc1ccc(S(=O)(=O)NCCN2CCOCC2)cc1C`, the “activity, negative = inhibition” value is -19.4% [at 12.7 µM]. Same read-out and setting: for `Cc1c(NC(=O)Nc2ccc(F)c(Cl)c2)c(=O)n(-c2ccccc2)n1C` the value was 9.59%; for `O=C(CNC(=O)c1ccc2ccccc2c1)Nc1ncccc1O`, 20.5% [at 2.33 µM]. Take `CC(=O)c1sc(NC(=O)CCN2C(=O)C3CC=CCC3C2=O)nc1-c1ccccc1` (stereo not drawn): the activity, negative = inhibition was -8.89% [at 2.33 µM]. The same measure, in the same setting: next, `S=C(c1ccc(-c2ccccc2)o1)N1CCCCC1`: -134%. Same read-out and setting: for `N#Cc1ccccc1-n1c(N)c(C(=O)N2CCCC2)sc1=S` the value was 19.8% [at 0.501 µM]. As to `CC(=O)Nc1ccc(S(=O)(=O)N2CCn3cccc3C2C)cc1` (stereo not drawn), the “activity, negative = inhibition” value was -104% [at 12.7 µM]. The same measure, in the same setting: for `O=C(CSc1nnc(-c2ccco2)n1-c1ccccc1)NCCc1ccccc1` the value was 21.7%. On the same count and under the same terms, next, `CCCOc1ccccc1C(=O)NCCCC(=O)O`: -1.32% [at 102 µM]. For the compound `CCOC(=O)c1c(NC(=O)/C=C/c2ccco2)sc(C)c1C`, the Potency was 44.7 µM (active). `O=C(CSc1nnc(-c2cccnc2)n1Cc1ccco1)c1ccc(Cl)cc1`: the “activity, negative = inhibition” value is -8.68%. As for `COc1ccc2c(c1)N(C)/C(=C1/SC(=S)N(NC(C)=O)C1=O)S2`, the Potency was 70.8 µM (active). For the compound `Cc1ccc2oc(C(=O)Nc3ccc(S(=O)(=O)N4CCCCCC4)cc3)cc(=O)c2c1`, the “activity, negative = inhibition” value was 11.5%. Same read-out and setting: next, `CCOC(=O)c1c(S(=O)(=O)NCC(=O)Nc2ccc(Cl)c(C(F)(F)F)c2)c(C)n(C)c1C`: -3.36%; `O=C(CN1C(=O)NC2(CCCC2)C1=O)OCCOc1ccc(F)cc1`: -1.07% [at 0.501 µM].

Take `Cc1ccc(S(=O)(=O)NCc2nc3nc(C)cc(C)n3n2)cc1`: the “activity, negative = inhibition” value was -4.11%. For the compound `O=C(Nc1ccc(C(=O)OCc2cc(=O)n3nc(C4CC4)sc3n2)cc1)c1ccc(F)cc1`, the “activity, negative = inhibition” value was 7.88% [at 12.7 µM]. With `CCOc1[nH]n(-c2ccc(Cl)cc2)c(=O)c1C=Nc1ccc(O)cc1`, the “activity, negative = inhibition” value was -47.3% [at 102 µM].

With `Cc1ccc(C2(C)NC(=O)N(CC(=O)Nc3ccccc3C(=O)N3CCCCC3)C2=O)cc1` (stereo not drawn), the “activity, negative = inhibition” value is -31.9% [at 102 µM]. On the same count and under the same terms, for `COc1cc(C(=O)NCCS(=O)(=O)N2CCN(c3ccccc3)CC2)cc(OC)c1OC` the value was -36.6%; for `N#Cc1ccc(-c2cccs2)nc1SCc1ccc(Br)cc1`, 49.5%; for `COC(=O)c1ccc(CNC(=O)c2ccc3oc(C(C)C)nc3c2)cc1`, 29.5% [at 102 µM]. Same read-out and setting: for `Cc1ccc(N2CCN(/N=C/c3cccs3)CC2)cc1` the value was -34.4% [at 102 µM]. Turning to `C/C(=N\Nc1cccc(C(=O)O)c1)c1ccc2c(c1)Nc1ccccc1S2`, the Potency is 3.16 µM (active). As to `CCN(CC)C(CNC(=O)CSc1nnnn1-c1cccc(F)c1)c1ccco1` (stereo not drawn), the activity, negative = inhibition is 5.11% [at 12.7 µM].

With `COCCNC(=S)Nc1cc(S(=O)(=O)N2CCOCC2)ccc1N1CCCCC1`, the Potency is 2 µM (active).

Regarding `Cc1ccc(C)c(C(=O)COC(=O)Cn2[nH]c(=O)c3ccccc3c2=O)c1`, the activity, negative = inhibition was 11.2% [at 12.7 µM]. As for `COc1ccc(-c2nc(SCC(=O)N3CCCCC3C)n[nH]2)cc1` (stereo not drawn), the “activity, negative = inhibition” value was 2.49%.
